Test results taken from PubChem BioAssay AID504710 (Sanford-Burnham Center for Chemical Genomics, 2011).
A number with no mark means an inactive call. The source made the active and inactive calls.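 Rule for the calls: active = inhibition reaching about 16% in any single replicate (limit read from the data); inactive = the rest.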

Target: Hexokinase HKDC1 (Homo sapiens) (UniProt Q2TB90)
Assay: compounds lowering human HKDC1 activity – biochemical, single concentration, confirmation (AID 504710)
Settings: recombinant HKDC1, G6PDH/diaphorase/resazurin fluorescence; at 20 µM; active compounds read high

Hexokinase HKDC1 (Homo sapiens), sequence (Q2TB90 whole entry, looked up): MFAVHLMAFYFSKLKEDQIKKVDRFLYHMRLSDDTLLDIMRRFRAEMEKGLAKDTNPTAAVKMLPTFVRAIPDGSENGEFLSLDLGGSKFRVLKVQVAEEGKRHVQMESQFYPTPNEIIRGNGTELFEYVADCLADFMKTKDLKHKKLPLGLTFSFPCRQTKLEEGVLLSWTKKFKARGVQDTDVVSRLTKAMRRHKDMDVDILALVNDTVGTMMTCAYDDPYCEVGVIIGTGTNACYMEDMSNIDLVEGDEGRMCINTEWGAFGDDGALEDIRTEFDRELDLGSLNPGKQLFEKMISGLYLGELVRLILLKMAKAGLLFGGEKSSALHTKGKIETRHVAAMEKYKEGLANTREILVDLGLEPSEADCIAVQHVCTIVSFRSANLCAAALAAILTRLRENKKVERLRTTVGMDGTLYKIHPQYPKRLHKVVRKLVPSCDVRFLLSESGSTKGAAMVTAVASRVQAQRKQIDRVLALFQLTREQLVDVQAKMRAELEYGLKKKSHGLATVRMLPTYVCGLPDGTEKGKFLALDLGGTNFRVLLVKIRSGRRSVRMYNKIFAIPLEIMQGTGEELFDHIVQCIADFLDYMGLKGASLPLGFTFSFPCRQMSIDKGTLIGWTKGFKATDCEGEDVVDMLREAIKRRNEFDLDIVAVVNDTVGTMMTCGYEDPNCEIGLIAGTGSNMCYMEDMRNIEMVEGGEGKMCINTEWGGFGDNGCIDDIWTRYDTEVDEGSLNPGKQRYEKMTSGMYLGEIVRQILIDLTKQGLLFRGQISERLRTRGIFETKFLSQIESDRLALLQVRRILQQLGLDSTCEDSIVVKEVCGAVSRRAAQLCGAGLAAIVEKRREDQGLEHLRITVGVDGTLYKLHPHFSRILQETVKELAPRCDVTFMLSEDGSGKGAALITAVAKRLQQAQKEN

SMILES | inhibition
COc1ccccc1C1=NNC(=Nc2cccc(S(=O)(=O)N(C)C)c2)SC1 | -177%
CCCCNC(=O)c1sc(=S)n2c1[nH]c(=O)c1ccccc12 | 56.5% (active)
Cc1ccc2oc(=O)c3cnn(CC(=O)N4CCc5ccccc5C4)c3c2c1 | -50.8%
N#C/C(=C(/O)CCl)c1nc2c(s1)CCc1ccccc1-2 | 46.1% (active)
CC(C)(C)c1nnc(N/N=C/c2cc(Br)ccc2O)n(N)c1=O | -48.8%
CCCCNC(=O)c1sc(=S)n2c1[nH]c(=O)c1ccc(C(=O)NCCc3ccc(OC)c(OC)c3)cc12 | 49.8% (active)
O=C(/C=C/c1cccs1)Nc1scc(-c2ccccc2)c1C(=O)O | 58.2% (active)
Cc1nc2c(c(=O)c3ccccc3n2C)c(=O)n1-c1ccc(F)cc1 | 52.9% (active)
Cc1cc(C(F)F)n2ncc(C(=O)NCCc3ccc(Cl)cc3)c2n1 | 36.2% (active)
NC(=NCc1ccc2c(c1)OCO2)NC(=O)c1ccccc1 | 16.7% (active)
O=C(/C=C/c1ccc(Br)cc1)NC(=S)Nc1ccc(S(=O)(=O)Nc2nccs2)cc1 | 39.5% (active)
Cc1cc2cc(CCNC(=O)c3ccc(S(=O)(=O)N4CCOCC4)cc3)c(=O)[nH]c2cc1C | 45% (active)
Cc1ccc(N=Cc2cc(Cc3ccccc3Cl)cc([N+](=O)[O-])c2O)c(O)c1 | 30.2% (active)
O=C(O)c1ccccc1-c1c2cc(I)c(=O)c(I)c-2oc2c(I)c(O)c(I)cc12 | 43.5% (active)
CCc1c(C)c(C#N)c2nc3ccccc3n2c1NC | -43.3%
